Test results: PubChem BioAssay (EPA / NIEHS)
Calls of active or inactive are those of the source. The calls were made as follows: active = hit-call score of the fitted dose curve at least 0.9, where 1 is the maximum; inactive = score below 0.9.

These molecules were tested on TIMP metallopeptidase inhibitor 1 (TIMP1), TIMP1 (gene 7076) (assay: BSK_hDFCGF_TIMP1: BioMAP Diversity Plus: hDFCGF Assay for TIMP metallopeptidase inhibitor 1 (TIMP1) Biomarker Activity (AID 2283062)). Settings: primary human foreskin fibroblasts; actives raise or lower the signal.
Description: BSK_hDFCGF is a cell-based, multiplexed-readout assay that uses foreskin fibroblast, a human skin primary cell, with measurements taken at 24 hours after chemical dosing in a 96-well plate.BSK_hDFCGF_TIMP1 is an assay component measured in the BSK_hDFCGF assay. It measures TIMP-1 antibody related to regulation of gene expression using ELISA technology.Data from the assay component BSK_hDFCGF_TIMP1 was analyzed into 1 assay endpoint. This assay endpoint, BSK_hDFCGF_TIMP1, was analyzed with bidirectional fitting relative to DMSO as the negative control and baseline of activity. Using a type of binding reporter, gain or loss-of-signal activity can be used to understand changes in the signaling as they relate to the gene TIMP1. Furthermore, this assay endpoint can be referred to as a primary readout, because this assay has produced multiple assay endpoints where this one serves a signaling function. To generalize the intended target to other relatable targets, this assay endpoint is annotated to the protease inhibitor intended target family, where the subfamily is metalloproteinase inhibitor.
The levels of cell surface (or secreted, indicated by the prefix "s") biomarker endpoints were measured by ELISA. Overt cytotoxicity to cells in confluent adherent cultures (all systems other than the BT system) was assessed by measuring total protein levels using sulforhodamine B (SRB) staining in parallel cultures at the time of biomarker measurements, indicated as SRB endpoints. For proliferation assays for adherent cell types, individual cell types are cultured at sub-confluence and relative cell numbers quantified by SRB staining at time points optimized for each system (48 h: 3C and CASM3C systems; 72 h: BT and HDF3CGF systems; 96 h: SAg system). SRB was performed by staining cells with 0.1% SRB after fixation with 10% TCA and reading wells at 560 nm.Viability and proliferation of PBMC (T cells) was quantified by Alamar Blue reduction for the SAg and BT systems. For PBMC viability (referred to as PBMC Cytotoxicity within the assay endpoint names), cells were plated (75,000/well in a 96-well plate) and then chemical samples added for 1 h before addition of activators, SEB and TSST-1 (20 ng/mL final concentration each). Cells were incubated for 90 h. Then, Alamar Blue (20 uL/well) (Invitrogen, Cat DAL1100) was added for 6 h, and the plates were read with a fluorescence microplate reader at 546/580 nm (excitation/emission). For PBMC proliferation, cells were plated and activated as above but incubated for only 16 h prior to addition of Alamar Blue. Plates were read after 6 h.

SMILES | AC50 | outcome
Cc1cc(F)ccc1-c1cc(N2CC[C@@H](O)[C@H]2CO)ncc1N(C)C(=O)C(C)(C)c1cc(C(F)(F)F)cc(C(F)(F)F)c1 | 12.4 µM (active) | –
CN(C)c1ccc(C(=C2C=CC(=[N+](C)C)C=C2)c2ccc(N(C)C)cc2)cc1 | 1.95 µM (active) | –
O=C(OCCCCCCOC(=O)c1ccccc1)c1ccccc1 | – | inactive
C[C@]12CC[C@@H]3c4ccc(O)cc4CC[C@H]3[C@@H]1CCC2=O | – | inactive
CO[C@H]1/C=C/O[C@@]2(C)Oc3c(C)c(O)c4c(O)c(c(/C=N/N5CCN(C)CC5)c(O)c4c3C2=O)NC(=O)/C(C)=C\C=C\[C@H](C)[C@H](O)[C@@H](C)[C@@H](O)[C@@H](C)[C@H](OC(C)=O)[C@@H]1C | – | inactive
CCCCCc1ccc(N)cc1 | – | inactive
O=C(O)c1ccccc1C(=O)OCc1ccccc1 | – | inactive
CC1(C)NC(=O)N(c2ccc([N+](=O)[O-])c(C(F)(F)F)c2)C1=O | – | inactive
O=c1ccc2ccccc2o1 | – | inactive
CC(C)(c1cc(Br)c(O)c(Br)c1)c1cc(Br)c(O)c(Br)c1 | 6.42 µM (active) | –
CC(=O)N1CCN(c2ccc(OC[C@H]3CO[C@](Cn4ccnc4)(c4ccc(Cl)cc4Cl)O3)cc2)CC1 | 35.4 µM (active) | –
CCCCCCCCOc1ccc(C(=O)c2ccccc2)c(O)c1 | – | inactive
O=C1CCC(C2CCCCC2)CC1 | 32.7 µM (active) | –
Cc1c2ccccc2c(C)c2c1ccc1ccccc12 | – | inactive
Cc1cccc2ccccc12 | – | inactive
CCN(Cc1cccc(S(=O)(=O)O)c1)c1ccc(C(=C2C=CC(=[N+](CC)Cc3cccc(S(=O)(=O)O)c3)C=C2)c2ccccc2S(=O)(=O)[O-])cc1 | – | inactive
O=C=NCCCCCCN=C=O | – | inactive
NCc1cccc(C2CCN(C(=O)c3ccc(C#Cc4ccccc4F)o3)CC2)c1 | 11.8 µM (active) | –
COc1cccc([C@H](O)C2CCN(CCc3ccc(F)cc3)CC2)c1OC | – | inactive
CCOC(=O)O[C@H](C)OC(=O)c1ccc2c(c1)cc(C(=O)NC1CCN(C(C)C)CC1)n2Cc1cc(-c2ccc(Cl)s2)on1 | 4.35 µM (active) | –

SMILES | AC50 | outcome
Cc1oc2c(NC(=O)c3c(Cl)cccc3Cl)cccc2c1C(C)(C)O | 12.3 µM (active) | –
Oc1ccc2ccccc2c1 | – | inactive
CN1C(=O)N(c2ccccc2Br)Cc2cnc(Nc3ccc4c(c3)OCC(CO)O4)nc21 (stereo not given) | 6.79 µM (active) | –
Cc1occc1C(=O)Nc1ccc(C(=O)N2CCC(F)(F)/C(=C\C(=O)N3CCC(N4CCCCC4)CC3)c3ccccc32)cc1 | – | inactive
Cc1cn([C@H]2C[C@H](N=[N+]=[N-])[C@@H](CO)O2)c(=O)[nH]c1=O | – | inactive
CN(C[C@@H](CC[N+]12CCC(C3CCCCC3)(CC1)CC2)c1ccc(Cl)c(Cl)c1)C(=O)c1cc(C(F)(F)F)cc(C(F)(F)F)c1 | 7.05 µM (active) | –
NC(=O)c1nc(-c2cccc(-c3cc(F)ccc3OCC(F)(F)C(F)(F)F)c2)n[nH]1 | 35.5 µM (active) | –
CC(O)CC(C)(C)O (stereo not given) | – | inactive
CCCOC(=O)c1cc(O)c(O)c(O)c1 | – | inactive
O=C1c2ccccc2C(=O)N1CCc1noc(-c2ccc(CN3CCCCCC3)s2)n1 | – | inactive
CC(C)(C)c1cc(/C=C2\SC(N)=NC2=O)cc(C(C)(C)C)c1O | 31 µM (active) | –
OC12N=C(c3ccccc3)SC1Cc1cc(Cl)ccc12 (stereo not given) | – | inactive
O=C1O[C@H]([C@@H](O)CO)C(O)=C1O | – | inactive
C[C@]12CC[C@@H]3c4ccc(O)cc4CC[C@H]3[C@@H]1CC[C@H]2O | – | inactive
CCN(CC)C(=O)c1cc(S(=O)(=O)Cc2ccccc2)c(N2CCC(c3ccccc3)CC2)cc1N(CC)CCN(C)C | – | inactive
CC[C@@H]1C[C@H](N(Cc2cc(C(F)(F)F)cc(C(F)(F)F)c2)C(C)=O)c2cc(C(F)(F)F)ccc2N1C(=O)OC(C)C | – | inactive
O=C(O)Cn1c(=O)n(Cc2ccc(Br)cc2F)c(=O)c2ccc(Cl)cc21 | – | inactive
CCCCCCCCCCCO | – | inactive
CCCCCCCCN(C)CCCCCCCC | – | inactive
COc1cc(C(=O)NC2CCN(C)CC2)ccc1Nc1ncc2c(n1)N(C1CCCC1)CC(F)(F)C(=O)N2C | – | inactive
